Source: PubChem BioAssay (EPA / NIEHS)
Inconclusive results are not listed. Active and inactive are the calls of the source. Rule for the calls, unless noted: active = hit-call score of the fitted dose curve at least 0.9, where 1 is the maximum; inconclusive = response in the unintended direction; inactive = score below 0.9.

Key:
[1] = ATG_TCF_b_cat_CIS: Attagene CIS-FACTORIAL HepG2 Assay for human T-Cell-Factor with beta-catenin (TCF/b-cat) (AID 2282965; active = hit-call score of the fitted dose curve at least 0.9, where 1 is the maximum; inactive = score below 0.9); conditions: HepG2 TCF/beta-catenin cis-reporter transcription, actives raise or lower the signal
In short: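 HepG2, transient MRTU transfection, cis-element-driven reporters (endogenous TFs). 24 h compound exposure. Readout: reporter mRNA by RT-PCR + 6-FAM primer extension, HpaI digest, capillary electrophoresis. Gain/loss fit vs DMSO baseline.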

[2] = ATG_TGFb_CIS: Attagene CIS-FACTORIAL HepG2 Assay for human Transforming Growth Factor (TGF) (AID 2282967; active = hit-call score of the fitted dose curve at least 0.9, where 1 is the maximum; inactive = score below 0.9); conditions: HepG2 Attagene CIS TGFb reporter, mRNA transcription; actives raise or lower the signal
In short: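 Transient MRTU transfection of HepG2 (FuGene 6). Dose 24 h. TriZol RNA, oligo(dT) RT, PCR, 6-FAM primer extension, HpaI cut, CE. Bidirectional fit, DMSO = baseline.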

[3] = ATG_VDRE_CIS: Attagene CIS-FACTORIAL HepG2 Assay for human Vitamin D Receptor Element (VDRE) (AID 2282968; active = hit-call score of the fitted dose curve at least 0.9, where 1 is the maximum; inactive = score below 0.9); conditions: HepG2 VDRE cis-reporter transcription, actives raise or lower the signal
In short: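 Cell-based multiplexed reporter format in human liver HepG2 cells, 24 h post-dose. Fluorescence from capillary electrophoresis of reporter cDNA gives the signal, with DMSO as negative control and baseline.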

[4] = target: Nuclear receptor subfamily 1 group I member 3 (Homo sapiens) (UniProt Q14994); assay: ATG_CAR_TRANS: Attagene TRANS-FACTORIAL HepG2 Assay for human Constitutive Androstane Receptor (CAR) (AID 2282969); conditions: HepG2 Attagene TRANS-FACTORIAL CAR reporter;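 note: activators raise reporter mRNA above DMSO so AC50 marks induction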
In short: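 HepG2 cells transiently transfected with GAL4-UAS reporter units; TRANS format reads activity of exogenous chimeric NR-Gal4 protein. After 24 h dosing, reporter mRNA quantified by RT-PCR, 6-FAM labelling and capillary electrophoresis; gain of signal fitted against DMSO.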

[5] = target: Estrogen receptor (Homo sapiens) (UniProt P03372); assay: ATG_ERa_TRANS: Attagene TRANS-FACTORIAL HepG2 Assay for human Estrogen Receptor alpha (ERa) (AID 2282970); conditions: HepG2 Attagene TRANS ERa GAL4 reporter, mRNA
In short: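 HepG2 cells transiently transfected with multiplexed GAL4-UAS reporter units read out chimeric NR-Gal4 activity. After 24 h compound exposure, reporter mRNA was quantified by RT-PCR, 6-FAM labeling, HpaI digestion and capillary electrophoresis, relative to DMSO.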

[6] = target: X-box-binding protein 1 (Homo sapiens) (UniProt P17861); assay: ATG_Xbp1_CIS: Attagene CIS-FACTORIAL HepG2 Assay for human X-box Binding Protein 1 (XBP1) (AID 2282972; active = hit-call score of the fitted dose curve at least 0.9, where 1 is the maximum; inactive = score below 0.9); conditions: HepG2 XBP1 cis-element reporter, Attagene multiplex; actives raise or lower the signal
In short: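 HepG2 cells transiently transfected with cis-regulated multiple reporter transcription units; endogenous transcription factor activity measured 24 hours after chemical dosing. Reporter mRNA quantified by RT-PCR, 6-FAM primer extension, HpaI digestion and capillary electrophoresis; bidirectional fitting versus DMSO.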

[7] = ATG_M_19_TRANS: Attagene TRANS-FACTORIAL HepG2 Assay for M19 Transcription Factor (Internal Marker) (AID 2282974); conditions: HepG2 Attagene TRANS-FACTORIAL M19 internal marker reporter
In short: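 Fluorescence of 6-FAM-labelled reporter cDNA fragments, separated by capillary electrophoresis, served as the readout. These derived from HepG2 cells carrying transfected GAL4-UAS reporter units after 24 h dosing, with DMSO as negative control.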

[8] = ATG_Hpa5_TRANS: Attagene TRANS-FACTORIAL HepG2 Assay for human GAL4-Hpa5 Hepatocyte Transcription Factor Basal Promoter (AID 2282975); conditions: HepG2 Attagene GAL4-Hpa5 transcription reporter;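 note: hits are increases in reporter mRNA over DMSO baseline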
In short: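 Basal-promoter GAL4 background control within the HepG2 trans-factorial panel of transiently transfected reporter units. Reporter mRNA is measured 24 h after dosing by RT-PCR and capillary electrophoresis, fitted for gain of signal versus DMSO.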

[9] = ATG_GAL4_TRANS: Attagene TRANS-FACTORIAL HepG2 Assay for GAL4 (Internal Marker) (AID 2282976); conditions: HepG2 Attagene TRANS GAL4 internal marker reporter
In short: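 Background-control readout: GAL4-UAS reporter transcript in transiently transfected HepG2 cells after 24 h compound exposure. Measured by RT-PCR, 6-FAM primer extension, HpaI digest and capillary electrophoresis; gain-of-signal fit versus DMSO.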

[10] = target: Hepatocyte nuclear factor 4-alpha (Homo sapiens) (UniProt P41235); assay: ATG_HNF4a_TRANS: Attagene TRANS-FACTORIAL HepG2 Assay for human Hepatocyte Nuclear Factor 4 alpha (HNF4a) (AID 2282982); conditions: HepG2 HNF4a transactivation reporter, mRNA readout
In short: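 Gain-of-signal mRNA induction, relative to DMSO vehicle, was read after 24 h compound treatment of HepG2 cells bearing transfected GAL4-UAS reporters. Detection used RT-PCR, 6-FAM primer extension and capillary electrophoresis.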

[11] = ATG_M_06_TRANS: Attagene TRANS-FACTORIAL HepG2 Assay for M06 Transcription Factor (Internal Marker) (AID 2282983); conditions: HepG2 Attagene TRANS M06 internal marker reporter
In short: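 HepG2 cells transiently transfected with GAL4-UAS multiple reporter units, dosed 24 h. Reporter RNA reverse-transcribed, PCR-amplified, 6-FAM-labeled, HpaI-digested and quantified by capillary electrophoresis; this internal-marker signal fitted upward relative to DMSO.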

[12] = ATG_M_32_TRANS: Attagene TRANS-FACTORIAL HepG2 Assay for M32 Transcription Factor (Internal Marker) (AID 2282984); conditions: HepG2 Attagene TRANS M32 internal marker reporter
In short: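 Capillary electrophoresis of 6-FAM-labelled reporter fragments gives the signal; data fitted for gain over DMSO negative control. Source: HepG2 cells bearing transient multiple reporter transcription units, 24 h exposure.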

[13] = target: Steroid hormone receptor ERR1 (Homo sapiens) (UniProt P11474); assay: ATG_ERRa_TRANS: Attagene TRANS-FACTORIAL HepG2 Assay for human Estrogen-Related Receptor alpha (ERRa) (AID 2282971); conditions: HepG2 Attagene TRANS reporter, ERRa transactivation
In short: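 HepG2 cells transiently transfected with GAL4-UAS reporter units and chimeric NR-Gal4 constructs; after 24 hour compound incubation, reporter mRNA quantified by RT-PCR, fluorescent labelling and capillary electrophoresis, gain of signal versus DMSO.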

[14] = target: Estrogen-related receptor gamma (Homo sapiens) (UniProt P62508); assay: ATG_ERRg_TRANS: Attagene TRANS-FACTORIAL HepG2 Assay for human Estrogen-Related Receptor gamma (ERRg) (AID 2282977); conditions: HepG2 Attagene TRANS reporter, ERRg transactivation;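 note: hits increase reporter signal over DMSO so potencies reflect activators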
In short: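 Transient HepG2 transfectants, 24 h compound exposure, GAL4-UAS reporter mRNA by RT-PCR/6-FAM labelling/capillary electrophoresis; positive direction vs DMSO.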

[15] = target: Glucocorticoid receptor (Homo sapiens) (UniProt P04150); assay: ATG_GR_TRANS: Attagene TRANS-FACTORIAL HepG2 Assay for human Glucocorticoid Receptor (GR) (AID 2282978); conditions: HepG2 Attagene TRANS GR reporter, mRNA transcription;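 note: activators score as hits since higher reporter transcript over DMSO is fitted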
In short: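 Fluorescent capillary-electrophoresis quantitation of reporter mRNA is the readout, taken 24 h after dosing human HepG2 cells carrying transiently transfected GAL4-UAS reporter units activated by chimeric NR-GAL4 fusions; activity scored as induction over DMSO.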

[16] = target: Oxysterols receptor LXR-alpha (Homo sapiens) (UniProt Q13133); assay: ATG_LXRa_TRANS: Attagene TRANS-FACTORIAL HepG2 Assay for human Liver X Receptor alpha (LXRa) (AID 2282980); conditions: HepG2 Attagene TRANS reporter, LXRa transactivation
In short: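 HepG2 cells transiently transfected with GAL4-UAS reporter units for chimeric NR-Gal4 proteins, exposed to chemicals for 24 h. Reporter mRNA quantified by RT-PCR and capillary electrophoresis; gain of signal fitted relative to DMSO.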

[17] = target: Oxysterols receptor LXR-beta (Homo sapiens) (UniProt P55055); assay: ATG_LXRb_TRANS: Attagene TRANS-FACTORIAL HepG2 Assay for human Liver X Receptor beta (LXRb) (AID 2282981); conditions: HepG2 Attagene TRANS GAL4-LXRb reporter, mRNA
In short: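 Gain-of-signal mRNA reporter endpoint, DMSO as negative control. Transiently transfected HepG2 cells carrying the NR-Gal4 chimera and GAL4-UAS reporter units were treated 24 h; transcripts quantified by RT-PCR and capillary electrophoresis fluorescence.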

[18] = target: Androgen receptor (Homo sapiens) (UniProt P10275); assay: ATG_AR_TRANS: Attagene TRANS-FACTORIAL HepG2 Assay for human Androgen Receptor (AR) (AID 2282973); conditions: HepG2 Attagene TRANS-FACTORIAL AR reporter transcription
In short: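 HepG2 cells transiently transfected with AR-Gal4 chimera and GAL4-UAS reporter units; chemical exposure 24 h. Reporter mRNA quantified by RT-PCR with fluorescent labelling and capillary electrophoresis; gain-of-signal fitted against DMSO.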

[19] = target: Bile acid receptor (Homo sapiens) (UniProt Q96RI1); assay: ATG_FXR_TRANS: Attagene TRANS-FACTORIAL HepG2 Assay for Farnesoid X Receptor (FXR) (AID 2282979); conditions: HepG2 Attagene TRANS FXR-GAL4 reporter transcription;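 note: hits raise reporter mRNA above DMSO so AC50 marks FXR activation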
In short: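 HepG2 cells were transiently transfected with GAL4-UAS reporters driven by chimeric NR-Gal4 proteins and dosed for 24 h. Reporter mRNA was quantified by RT-PCR, fluorescent labelling, HpaI digestion and capillary electrophoresis, with gain of signal scored versus DMSO.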

Measured: AC50

Sequence of Estrogen-related receptor gamma (Homo sapiens) (P62508 whole entry, looked up, the tested form may be a part): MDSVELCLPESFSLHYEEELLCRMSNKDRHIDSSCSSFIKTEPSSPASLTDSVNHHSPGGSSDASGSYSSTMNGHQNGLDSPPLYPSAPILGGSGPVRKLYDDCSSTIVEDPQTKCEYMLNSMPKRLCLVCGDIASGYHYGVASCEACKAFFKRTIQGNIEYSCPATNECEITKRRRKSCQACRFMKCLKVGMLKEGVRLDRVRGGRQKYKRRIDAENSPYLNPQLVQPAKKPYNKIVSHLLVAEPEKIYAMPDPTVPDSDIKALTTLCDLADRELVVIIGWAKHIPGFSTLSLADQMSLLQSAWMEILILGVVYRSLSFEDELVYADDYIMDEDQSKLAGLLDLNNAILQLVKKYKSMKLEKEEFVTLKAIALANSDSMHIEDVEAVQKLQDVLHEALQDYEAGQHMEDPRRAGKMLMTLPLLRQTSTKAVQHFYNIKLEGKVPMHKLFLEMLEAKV
Sequence of Hepatocyte nuclear factor 4-alpha (Homo sapiens) (P41235 whole entry, looked up, the tested form may be a part): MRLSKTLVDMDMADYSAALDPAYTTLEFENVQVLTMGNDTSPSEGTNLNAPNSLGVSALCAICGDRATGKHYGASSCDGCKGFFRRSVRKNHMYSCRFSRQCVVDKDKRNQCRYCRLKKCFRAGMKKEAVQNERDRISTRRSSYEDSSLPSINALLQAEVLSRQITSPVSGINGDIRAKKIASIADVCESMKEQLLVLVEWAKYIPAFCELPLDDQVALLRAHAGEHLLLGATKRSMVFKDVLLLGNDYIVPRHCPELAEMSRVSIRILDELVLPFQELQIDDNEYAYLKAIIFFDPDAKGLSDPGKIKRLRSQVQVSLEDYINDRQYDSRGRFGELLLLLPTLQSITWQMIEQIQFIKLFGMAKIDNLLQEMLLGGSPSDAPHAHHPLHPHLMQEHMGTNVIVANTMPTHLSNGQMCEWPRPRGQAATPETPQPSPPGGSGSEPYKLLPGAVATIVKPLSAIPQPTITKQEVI
Sequence of Oxysterols receptor LXR-beta (Homo sapiens) (P55055 whole entry, looked up, the tested form may be a part): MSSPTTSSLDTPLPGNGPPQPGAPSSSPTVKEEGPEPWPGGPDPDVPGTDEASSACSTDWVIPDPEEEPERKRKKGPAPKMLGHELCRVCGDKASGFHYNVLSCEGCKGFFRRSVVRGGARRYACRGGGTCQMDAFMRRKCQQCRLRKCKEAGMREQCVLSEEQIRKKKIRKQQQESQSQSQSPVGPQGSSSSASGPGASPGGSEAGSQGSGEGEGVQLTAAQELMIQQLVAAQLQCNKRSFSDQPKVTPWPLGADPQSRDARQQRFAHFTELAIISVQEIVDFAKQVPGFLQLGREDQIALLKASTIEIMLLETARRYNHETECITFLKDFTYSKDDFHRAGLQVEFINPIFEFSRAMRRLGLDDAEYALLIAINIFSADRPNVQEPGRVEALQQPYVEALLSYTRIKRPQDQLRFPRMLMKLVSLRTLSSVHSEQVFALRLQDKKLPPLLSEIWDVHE
Sequence of Glucocorticoid receptor (Homo sapiens) (P04150 whole entry, looked up, the tested form may be a part): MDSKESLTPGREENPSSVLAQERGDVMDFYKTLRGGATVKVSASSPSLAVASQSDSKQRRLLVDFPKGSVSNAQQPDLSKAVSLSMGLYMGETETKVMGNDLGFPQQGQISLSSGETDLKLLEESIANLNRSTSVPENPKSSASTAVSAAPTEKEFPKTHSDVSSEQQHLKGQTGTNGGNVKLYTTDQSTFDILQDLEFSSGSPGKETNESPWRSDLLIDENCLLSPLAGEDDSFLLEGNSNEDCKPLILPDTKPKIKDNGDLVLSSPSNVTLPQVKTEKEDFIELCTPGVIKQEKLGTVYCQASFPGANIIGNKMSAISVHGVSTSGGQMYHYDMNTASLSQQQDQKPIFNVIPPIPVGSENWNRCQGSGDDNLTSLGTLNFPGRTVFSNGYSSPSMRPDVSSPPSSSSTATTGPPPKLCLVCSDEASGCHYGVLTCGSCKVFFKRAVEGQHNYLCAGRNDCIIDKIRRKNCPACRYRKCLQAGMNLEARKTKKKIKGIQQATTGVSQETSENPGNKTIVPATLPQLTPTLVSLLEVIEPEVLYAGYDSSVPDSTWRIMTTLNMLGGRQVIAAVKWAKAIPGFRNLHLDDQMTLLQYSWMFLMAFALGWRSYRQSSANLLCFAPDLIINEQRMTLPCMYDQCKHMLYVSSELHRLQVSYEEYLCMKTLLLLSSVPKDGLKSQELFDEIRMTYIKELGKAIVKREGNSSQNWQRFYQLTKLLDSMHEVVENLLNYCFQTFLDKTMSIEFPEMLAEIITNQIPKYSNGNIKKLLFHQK
Sequence of X-box-binding protein 1 (Homo sapiens) (P17861 whole entry, looked up): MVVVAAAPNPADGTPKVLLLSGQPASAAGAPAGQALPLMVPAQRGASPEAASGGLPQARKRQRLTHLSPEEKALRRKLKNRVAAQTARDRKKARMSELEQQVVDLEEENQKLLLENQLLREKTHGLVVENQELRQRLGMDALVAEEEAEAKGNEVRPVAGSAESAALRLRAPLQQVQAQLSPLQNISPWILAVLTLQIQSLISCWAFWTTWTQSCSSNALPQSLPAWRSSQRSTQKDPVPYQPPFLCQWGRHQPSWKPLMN
Sequence of Nuclear receptor subfamily 1 group I member 3 (Homo sapiens) (Q14994 whole entry, looked up, the tested form may be a part): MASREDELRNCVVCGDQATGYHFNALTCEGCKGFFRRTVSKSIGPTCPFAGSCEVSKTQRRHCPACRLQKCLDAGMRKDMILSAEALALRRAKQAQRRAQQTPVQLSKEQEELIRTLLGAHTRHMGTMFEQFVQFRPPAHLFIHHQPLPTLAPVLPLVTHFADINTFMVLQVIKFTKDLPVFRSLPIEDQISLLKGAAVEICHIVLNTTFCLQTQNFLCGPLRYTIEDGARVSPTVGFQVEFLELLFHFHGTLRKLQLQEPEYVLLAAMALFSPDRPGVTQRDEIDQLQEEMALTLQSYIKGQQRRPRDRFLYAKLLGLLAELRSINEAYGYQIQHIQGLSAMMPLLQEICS
Sequence of Estrogen receptor (Homo sapiens) (P03372 whole entry, looked up, the tested form may be a part): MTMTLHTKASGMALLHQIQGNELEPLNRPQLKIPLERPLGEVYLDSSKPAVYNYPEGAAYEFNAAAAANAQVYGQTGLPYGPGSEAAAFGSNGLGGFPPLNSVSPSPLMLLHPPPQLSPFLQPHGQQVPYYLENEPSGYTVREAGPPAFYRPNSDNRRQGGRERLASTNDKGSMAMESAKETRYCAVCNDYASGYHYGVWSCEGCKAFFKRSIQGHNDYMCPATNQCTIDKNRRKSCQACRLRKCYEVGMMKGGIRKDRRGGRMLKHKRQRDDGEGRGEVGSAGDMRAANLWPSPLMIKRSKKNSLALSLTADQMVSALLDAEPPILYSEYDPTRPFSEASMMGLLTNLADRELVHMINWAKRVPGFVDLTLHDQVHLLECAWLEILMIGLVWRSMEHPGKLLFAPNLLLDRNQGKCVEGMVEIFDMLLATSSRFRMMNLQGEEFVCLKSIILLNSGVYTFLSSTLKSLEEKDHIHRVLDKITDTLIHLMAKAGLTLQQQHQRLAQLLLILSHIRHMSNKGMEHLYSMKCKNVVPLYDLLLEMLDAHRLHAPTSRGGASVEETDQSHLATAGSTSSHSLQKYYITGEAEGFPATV
Sequence of Steroid hormone receptor ERR1 (Homo sapiens) (P11474 whole entry, looked up, the tested form may be a part): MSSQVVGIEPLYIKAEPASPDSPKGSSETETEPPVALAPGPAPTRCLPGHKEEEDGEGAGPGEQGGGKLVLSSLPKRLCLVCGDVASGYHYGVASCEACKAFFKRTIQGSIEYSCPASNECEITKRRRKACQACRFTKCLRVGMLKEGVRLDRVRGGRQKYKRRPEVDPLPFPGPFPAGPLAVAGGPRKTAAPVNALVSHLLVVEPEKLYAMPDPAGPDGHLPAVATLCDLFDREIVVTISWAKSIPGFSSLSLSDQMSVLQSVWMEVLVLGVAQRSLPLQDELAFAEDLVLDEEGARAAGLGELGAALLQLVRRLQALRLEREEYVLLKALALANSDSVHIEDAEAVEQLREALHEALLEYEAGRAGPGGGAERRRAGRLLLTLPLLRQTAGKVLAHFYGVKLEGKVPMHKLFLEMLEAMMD
Sequence of Oxysterols receptor LXR-alpha (Homo sapiens) (Q13133 whole entry, looked up, the tested form may be a part): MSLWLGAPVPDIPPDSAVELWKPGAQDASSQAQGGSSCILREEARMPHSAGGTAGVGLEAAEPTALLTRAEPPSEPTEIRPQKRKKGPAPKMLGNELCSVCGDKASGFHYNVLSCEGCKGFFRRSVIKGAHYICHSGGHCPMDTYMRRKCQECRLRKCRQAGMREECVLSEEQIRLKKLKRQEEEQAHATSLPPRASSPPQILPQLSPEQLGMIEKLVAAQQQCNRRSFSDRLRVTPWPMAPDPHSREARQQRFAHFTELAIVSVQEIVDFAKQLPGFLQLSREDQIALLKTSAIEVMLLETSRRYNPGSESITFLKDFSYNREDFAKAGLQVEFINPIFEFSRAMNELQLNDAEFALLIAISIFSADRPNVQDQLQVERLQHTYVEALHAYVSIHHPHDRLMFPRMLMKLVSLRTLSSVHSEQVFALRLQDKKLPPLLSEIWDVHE
Sequence of Bile acid receptor (Homo sapiens) (Q96RI1 whole entry, looked up, the tested form may be a part): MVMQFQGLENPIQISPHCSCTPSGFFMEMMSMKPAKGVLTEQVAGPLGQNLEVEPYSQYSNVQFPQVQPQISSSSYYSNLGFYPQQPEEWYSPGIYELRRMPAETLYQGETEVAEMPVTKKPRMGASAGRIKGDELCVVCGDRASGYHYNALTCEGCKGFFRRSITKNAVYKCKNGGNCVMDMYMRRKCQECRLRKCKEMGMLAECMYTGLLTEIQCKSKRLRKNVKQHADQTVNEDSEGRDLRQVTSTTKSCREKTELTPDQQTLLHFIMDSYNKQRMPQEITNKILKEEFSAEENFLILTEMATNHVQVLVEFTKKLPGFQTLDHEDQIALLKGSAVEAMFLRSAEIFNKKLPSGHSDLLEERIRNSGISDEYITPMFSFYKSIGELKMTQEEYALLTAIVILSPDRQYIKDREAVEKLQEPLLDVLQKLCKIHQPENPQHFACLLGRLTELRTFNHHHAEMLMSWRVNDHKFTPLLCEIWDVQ

Cc1c(COC(=O)[C@@H]2[C@H](/C=C(\Cl)C(F)(F)F)C2(C)C)cccc1-c1ccccc1
active: [3] 12.6 µM | [5] 14.9 µM
inactive: [1] | [2] | [4] | [6] | [7] | [8] | [9] | [10] | [11] | [12]

N#Cc1c[nH]cc1-c1cccc2c1OC(F)(F)O2
inactive: [1] | [2] | [13] | [7] | [8] | [9] | [14] | [15] | [16] | [17] | [10] | [11] | [12]
active: [3] 17.5 µM | [5] 2.84 µM | [6] 4.63 µM

N#Cc1c(Cl)cccc1Cl
inactive: [1] | [2] | [4] | [5] | [6] | [7] | [8] | [14] | [15] | [17] | [12]

CS(=O)(=O)c1cc(C(F)(F)F)ccc1C(=O)c1cnoc1C1CC1
inactive: [1] | [2] | [3] | [4] | [13] | [6] | [7] | [8] | [14] | [15] | [16] | [17] | [12]

Nc1c(Cl)c(F)nc(OCC(=O)O)c1Cl
inactive: [1] | [2] | [3] | [5] | [13] | [6] | [18] | [14] | [15] | [17] | [11]

COc1cc(Cl)c(OC)cc1Cl
inactive: [1] | [2] | [3] | [5] | [13] | [6] | [7] | [8] | [15] | [17] | [10] | [11] | [12]

CC(C)N1C(=O)N(c2ccccc2)CSC1=NC(C)(C)C
inactive: [1] | [2] | [3] | [4] | [5] | [6] | [18] | [7] | [8] | [14] | [15] | [12]

CC(C)=CC1C(C(=O)OCc2coc(Cc3ccccc3)c2)C1(C)C (stereo unspecified)
active: [3] 14.5 µM | [5] 19.6 µM
inactive: [1] | [2] | [4] | [6] | [7] | [8] | [15] | [19] | [17] | [10] | [11]
